# Article PMC4336329 (PLoS ONE, 2015)
# About 14,000 (4.5%) of roughly 310,000 compounds showed an effect of 50% or more. The effect is printed as a negative number. What follows is part of a selection rich in strong results, with near analogues and random picks from the rest.
# Biological target: human ether-à-go-go-related gene (hERG) potassium channel (human, UniProt Q12809)
# Experiment: primary screen, population patch clamp on CHO cells stably expressing hERG; higher = less effect of the substance
# 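Also: peak tail current of the secondary pulse compared with the same well before compound.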
# Chain of human ether-à-go-go-related gene (hERG) potassium channel (Q12809 whole entry, looked up): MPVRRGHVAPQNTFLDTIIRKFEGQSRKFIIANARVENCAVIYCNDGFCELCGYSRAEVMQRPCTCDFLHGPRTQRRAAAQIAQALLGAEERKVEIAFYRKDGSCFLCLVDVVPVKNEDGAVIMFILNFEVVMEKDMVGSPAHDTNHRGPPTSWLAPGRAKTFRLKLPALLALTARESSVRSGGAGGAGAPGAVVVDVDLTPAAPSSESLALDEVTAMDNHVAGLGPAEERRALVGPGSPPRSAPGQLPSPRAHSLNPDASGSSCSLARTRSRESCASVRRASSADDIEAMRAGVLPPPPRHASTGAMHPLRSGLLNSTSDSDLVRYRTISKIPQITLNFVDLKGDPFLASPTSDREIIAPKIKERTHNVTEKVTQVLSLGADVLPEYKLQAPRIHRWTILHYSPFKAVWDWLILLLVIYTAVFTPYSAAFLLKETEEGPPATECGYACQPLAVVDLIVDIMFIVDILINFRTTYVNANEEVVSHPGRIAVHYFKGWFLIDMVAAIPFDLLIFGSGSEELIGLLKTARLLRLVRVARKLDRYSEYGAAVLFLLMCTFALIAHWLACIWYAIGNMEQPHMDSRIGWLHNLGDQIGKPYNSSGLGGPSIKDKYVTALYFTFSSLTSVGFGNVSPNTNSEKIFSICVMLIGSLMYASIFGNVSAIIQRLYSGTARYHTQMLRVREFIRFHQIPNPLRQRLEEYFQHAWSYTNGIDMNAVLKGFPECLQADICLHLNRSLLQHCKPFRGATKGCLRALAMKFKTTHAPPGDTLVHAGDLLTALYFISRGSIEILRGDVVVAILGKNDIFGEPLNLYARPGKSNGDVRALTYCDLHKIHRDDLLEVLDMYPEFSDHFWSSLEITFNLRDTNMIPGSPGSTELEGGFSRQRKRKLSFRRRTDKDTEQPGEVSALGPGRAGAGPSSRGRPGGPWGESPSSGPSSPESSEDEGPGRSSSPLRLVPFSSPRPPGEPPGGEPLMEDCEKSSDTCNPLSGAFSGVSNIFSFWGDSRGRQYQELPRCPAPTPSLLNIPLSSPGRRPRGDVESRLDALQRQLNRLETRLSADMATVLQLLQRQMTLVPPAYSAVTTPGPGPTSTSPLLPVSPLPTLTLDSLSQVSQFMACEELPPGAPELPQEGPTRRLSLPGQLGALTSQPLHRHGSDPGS
row,SMILES,"hERG current change (%, negative = inhibition) at 10uM"
1,O=C1N=C(N2CCCC2)S/C1=C\C=C\c1ccccc1,-32.4%
2,COc1ccc(NC(=S)NC(=O)C2CCC2)cc1,7.29%
3,CCCn1cc(CN2CCC(n3nccc3NC(=O)c3ccc4c(c3)OCO4)CC2)c(C)n1,-5.62%
4,COc1ccc(C)cc1NC(=O)c1ccc2c(SCC(=O)O)c3c(nc2c1)CCCC3,10.9%
5,CCc1ccc(-c2nc(CN3CCC(C(=O)NCc4ccc(F)cc4)CC3)c(C)o2)cc1,-50.5%
6,COCCNC(=O)C1CCN(C(=O)C2CC(=O)N(c3ccc(C)cc3)C2)CC1 (centres unmarked),7.39%
7,O=C(Nc1ccccc1)N1CCc2ccccc21,-21.2%
8,O=C(c1cccs1)N(CCN1CCCCC1)CC1CCCN(C2CCCC2)C1 (centres unmarked),1.03%
9,CCN(CC)S(=O)(=O)c1ccc(C(=O)NCc2cccs2)cc1,-20.7%
10,CN(C)S(=O)(=O)Nc1ccccn1,16.5%
11,COc1cccc(CCNC(=O)CCc2nnc(-c3ccc4c(c3)OCO4)o2)c1,-7.05%
12,Cc1cccc(S(=O)(=O)Nc2ccc(-c3ccc4nncn4n3)cc2)c1,-123%
13,O=C(CN1CCN(Cc2ccccc2)CC1)Nc1ccc(Cl)cn1,-74.5%
14,CCCn1ncc(CN2CCC(n3nccc3NC(=O)c3ccccc3Cl)CC2)c1C,-75.8%
15,CCS(=O)(=O)N1N=C(c2cccc(NS(C)(=O)=O)c2)CC1c1ccc(C)cc1 (centres unmarked),-73.9%
16,O=C1COc2ccc(S(=O)(=O)CCC(=O)N3CCN(c4cccc(Cl)c4)CC3)cc2N1,-58.4%
17,Cc1nn(-c2ccccc2)c(C)c1-c1nnc(C(F)(F)F)o1,2.32%
18,CCOC(=O)C1CCCN(C2=NC(=O)/C(=C/c3ccc(OC)cc3OC)S2)C1 (centres unmarked),-52.6%
19,COc1ccc(S(=O)(=O)N(CC(=O)N2CCN(C)CC2)c2ccc(C)cc2)cc1OC,-11%
20,COc1ccc2c(c1)[nH]c1c(=O)n(CCN(C)C)cnc12,-34.1%
21,O=C(C(NS(=O)(=O)c1cccc2nsnc12)c1ccccc1)N1CCN(c2ccccn2)CC1 (centres unmarked),-64.8%

row,SMILES,"hERG current change (%, negative = inhibition) at 10uM"
1,COc1ccc(NC(=O)CN2C(=O)C(C)Oc3ccccc32)c(OC)c1 (centres unmarked),-10.4%
2,O=C(c1cccs1)N1CCN(Cc2ccccc2)CC1,-12.2%
3,CN1CCN(C(=O)c2c(NC(=O)c3ccco3)sc3c2CCC(C(C)(C)C)C3)CC1 (centres unmarked),-69.5%
4,O=C(CN1CCN(S(=O)(=O)c2ccc(Br)cc2)CC1)Nc1ccc2c(c1)OCCO2,-27.9%
5,Cc1ccc(-c2noc(CCC(=O)NCCCN3CCN(c4cccc(Cl)c4)CC3)n2)cc1,2.45%
6,CS(=O)(=O)c1ccccc1C(=O)Nc1cc(Cl)ccc1-n1cncn1,13.4%
7,Cc1ccc(-c2nnc(Cc3ccc([N+](=O)[O-])cc3)o2)cc1,-64.9%
8,Cc1cc2nc(-c3ccc(SCC(=O)N4CCN(C(=O)c5ccco5)CC4)nc3)[nH]c2cc1C,2.64%
9,COc1ccc(C(=O)NCC(=O)N2CCN(c3ccc(F)cc3)CC2)cc1,-1.94%
10,Cc1ccc(NC(=O)C(c2ccccc2)N2CCN(C(=O)c3ccco3)CC2)cc1 (centres unmarked),-72.9%
11,CCOc1cc(S(=O)(=O)NCC2OCCc3ccccc32)c(OCC)cc1-n1cnnn1 (centres unmarked),-21.5%
12,N#CC1=C(N)OC(c2ccccc2)=C(C#N)C1c1ccc2c(c1)OCO2 (centres unmarked),14.3%
13,O=C(NCCCc1ccncc1)C1CCC(=O)N(Cc2cccc(C(F)(F)F)c2)C1 (centres unmarked),-18.7%
14,CC1=NN(C(=O)Cc2ccc([N+](=O)[O-])cc2)C(O)(C(F)(F)C(F)(F)F)C1 (centres unmarked),-12.4%
15,COc1ccc(-c2noc(CCC(=O)NC3CCN(Cc4ccccc4)CC3)n2)cc1,-45.7%
16,Cn1c(N2CCN(S(=O)(=O)c3ccc(Cl)cc3)CC2)nc2ccccc21,-34%
17,CCCN1CCC(=O)N([C@H](CN=[N+]=[N-])CC(C)C)CC1,3.11%
18,CCOC(=O)c1ccc(NC(=S)NCc2ccco2)cc1,-11.1%
19,CCCc1cc(C(=O)Nc2ccccc2C(=O)OC)no1,7.76%
20,COc1cccc(NC(=O)CCC(=O)Nc2ccc3nc(N4CCOCC4)cc(C)c3c2)c1,23.4%
21,COc1ccccc1-n1c(=O)[nH]c2c(C(N)=O)nc(CC(C)C)nc21,5.01%

row,SMILES,"hERG current change (%, negative = inhibition) at 10uM"
1,Fc1ccc(CN2CCCCCCC2)cc1F,-24%
2,CSc1cccc(CN2CCN(Cc3ccc(F)c(F)c3)C(CCO)C2)c1 (centres unmarked),-69.5%
3,CC(C(=O)NC1CCCC1)N1CCN(S(=O)(=O)c2ccc(C(C)(C)C)cc2)CC1 (centres unmarked),-19.8%
4,Cc1c(Br)c([N+](=O)[O-])nn1CC(=O)Nc1ccc(C(N)=O)cc1,-2.84%
5,O=C(CN1C(=O)NC2(CCCc3ccccc32)C1=O)c1ccc(Br)cc1 (centres unmarked),-20.4%
6,Cc1csc(=O)n1CC(=O)OCc1nnc(-c2ccc(Cl)cc2)o1,-2.32%
7,Clc1ccccc1OCCCCn1ccnc1,-2.93%
8,Cc1ccc(NC(=O)c2c([N+](=O)[O-])c(C(C)(C)C)nn2C)c(C)c1,20.7%
9,CC(C)=C1C2CCC1C1C(=O)N(NC(=O)c3ccco3)C(=O)C21 (centres unmarked),-4.72%
10,C/C(=N\NC(=O)COc1ccccc1-c1ccccc1)c1cccnc1,-53.9%
11,CC(=O)N1CCN(C(=S)c2cccc([N+](=O)[O-])c2)CC1,8.96%
12,O=C(OCc1ccc([N+](=O)[O-])cc1)c1cc([N+](=O)[O-])ccc1N1CCOCC1,-76.1%
13,CCN1CCc2nc(N)oc2CC1.Cl,1.67%
14,COc1ccccc1N1CC(C(=O)NCCN2C(=O)S/C(=C\c3cccnc3)C2=O)CC1=O (centres unmarked),1.78%
15,CCN(CC(=O)NCc1cccs1)S(=O)(=O)c1cccc(C(C)=O)c1,0.039%
16,CCn1c(N2CCN(C(=S)NCC(C)C)CC2)nc2ccccc21,-30.4%
17,Cc1ccccc1C(=O)N1CCN(c2ccc(NC(=O)c3cccnc3)cc2)CC1,-23%
18,CNC(=O)/C(C#N)=C/c1c(N2CCCCCC2)nc2ccccn2c1=O,10.2%
19,O=C(CSc1nnc(CNC(=O)c2ccccc2F)o1)NCc1ccccc1,-7.93%
20,O=C(Nc1ccc(N2CCN(C(=O)c3cccs3)CC2)cc1)c1ccc(F)cc1,-15.3%
